Test results reported in PubChem BioAssay AID652070 (Broad Institute, 2013).
Records with an inconclusive call do not appear. The source made the active and inactive calls. The rule behind the calls is not given here.

Assay: caspase 3/7 activation in HT29 HRAS cells, mechanism study for HRAS target identification, cell-based, caspase 3/7 luminescence, multiple timepoints, dry powder (AID 652070)
Details: max activity: measured here: third timepoint caspase 3/7, at 0.068 µM, stronger effect = higher value unless noted

Structure (SMILES)	max activity	outcome
Cc1onc(C(=O)N2CCN(C(c3ccc(Cl)cc3)c3ccc(OCCOCCOCCNC(=O)OC(C)(C)C)cc3)CC2)c1[N+](=O)[O-] (configuration not stated)	22.2% [measured here: third timepoint caspase 3/7, at 0.0001 µM, stronger effect = higher value]	inactive
CCC(=O)N(c1ccc(OC)c(Cl)c1)C(C(=O)NCCc1ccccc1)c1cccs1 (configuration not stated)	17.8%	inactive
Cc1onc(C(=O)N2CCN(C(c3ccc(Cl)cc3)c3ccc(Cl)cc3)CC2)c1[N+](=O)[O-]	13.3% [measured here: third timepoint caspase 3/7, at 0.0001 µM, stronger effect = higher value]	inactive
CO[C@H]1C[C@@H]2CC[C@@H](C)[C@@](O)(O2)C(=O)C(=O)N2CCCC[C@H]2C(=O)O[C@H]([C@H](C)C[C@@H]2CC[C@@H](O)[C@H](OC)C2)CC(=O)[C@H](C)/C=C(\C)[C@@H](O)[C@@H](OC)C(=O)[C@H](C)C[C@H](C)/C=C/C=C/C=C/1C	31.1% [measured here: third timepoint caspase 3/7, at 35 µM, stronger effect = higher value]	inactive
O=C(NCCOCCOCCOc1ccc(N(C(=O)CCl)C(C(=O)NCCc2ccccc2)c2cccs2)cc1Cl)c1ccc(COC2C#CCCCCC2)cc1 (configuration not stated)	24.4%	inactive
COc1ccc(N(C(=O)CCl)C(C(=O)NCCc2ccccc2)c2cccs2)cc1Cl (configuration not stated)	22.2% [measured here: third timepoint caspase 3/7, at 8 µM, stronger effect = higher value]	inactive
